Compounds with a hit are over-represented: about 2.5% of the library has one in this group of screens.
Pol iota inh – blocks human DNA polymerase iota activity. Potency, µM (titrated, usually from 115 µM), for inactives: at the highest dose activity, negative = inhibition, hits mostly inhibitors. 1% of 390,000 active. Pol iota fluorescent replication assay, 10 min; also: potency is read from the fitted curve at half-maximal effect
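Pol iota at 10 nM preincubated 15 min with compounds at room temperature; reaction started with fluorescent substrate, 50 nM final. Fluorescence read kinetically at 0 and 10 min; buffer-only wells as negative control.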
L3MBTL1 inh-1 – L3MBTL1 (human) inhibition; Q9Y468; AlphaScreen L3MBTL1–H3K9me1 peptide binding; Potency, µM (titrated, usually from 57.1 µM), without a hit: at the highest dose activity, negative = inhibition, most hits filed as inhibitors; 0.66% of 230,000 active; AID 485360; also: potency is read from the fitted curve at half-maximal effect; % is scaled to controls: 0 for no effect and ±100 for the full control effect; nearly all actives have a fitted effect of over 60% in size
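L3MBTL1 (50 nM) pre-complexed 30 min with biotinylated H3(1-15)K9me1 peptide (75 nM), then compounds added for 30 min at room temperature; AlphaScreen streptavidin donor/nickel chelate acceptor beads (10 ug/mL final) read after 30 min dark incubation.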
WRN inhibitor – inhibitors of human WRN helicase; WRN helicase unwinding, fluorescent forked duplex, kinetic; Potency, µM (doses to about 114 µM), without a hit: top-dose activity change, negative = inhibition, usual class: inhibitors; Q14191; 0.46% of 360,000 active; AID 651768; also: potency is read from the fitted curve at half-maximal effect; % is scaled to controls: 0 for no effect and ±100 for the full control effect; nearly all actives have a fitted effect of over 55% in size
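Fluorescence dequenching readout, ex 525 nm/em 598 nm, kinetic mode: forked duplex DNA (100 nM final) with adjacent fluorophore and quencher unwound by WRN (20 nM final) with 2 mM ATP. Compound preincubation 15 min, room temperature.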
Pol beta inh-1 – blocks human DNA polymerase beta activity; P06746; Pol beta primer extension/strand displacement, fluorescence kinetic; Potency, µM (series often up to 114 µM), without a hit: at the highest dose activity change, negative = inhibition, hits mostly inhibitors; 1.3% of 340,000 active; AID 485314; also: potency is read from the fitted curve at half-maximal effect; % is scaled to controls: 0 for no effect and ±100 for the full control effect
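Preincubation: enzyme (10 nM) with compound, 15 min, RT. Reaction: substrate added to 50 nM final. Reads: 0 and 10 min. Analysis: normalized, Hill fit.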
Pol eta inh-1 – inhibitors of human DNA polymerase eta; 1.2% of 390,000 active; Potency, µM (titrated, usually from 114 µM), without a hit: at the highest dose activity change, negative = inhibition, hits mostly inhibitors; recombinant Pol eta, fluorescent DNA replication assay; also: potency is read from the fitted curve at half-maximal effect; % is scaled to controls: 0 for no effect and ±100 for the full control effect
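Pol eta (10 nM) was preincubated with compounds for 15 min at room temperature, after which fluorescent replication substrate (50 nM final) was added to start the reaction. Fluorescence was read kinetically at 0 and 10 min.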
Pol kappa inh-1 – DNA polymerase kappa (human) inhibition | Q9UBT6 | purified Pol kappa, fluorescent DNA synthesis assay, 10 min | Potency, µM (doses to about 107 µM), inactives show top-dose activity, negative = inhibition, hits mostly inhibitors | 0.53% of 400,000 active | AID 588579; also: potency is read from the fitted curve at half-maximal effect; % is scaled to controls: 0 for no effect and ±100 for the full control effect
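Inhibition of 10 nM Pol kappa is measured by a fluorescent read-out at 0 and 10 min following addition of 50 nM substrate (final), with a 15-min room-temperature compound preincubation.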
Pol beta inh-2 – Human Pol beta inhibitor hit validation | shares compounds with Pol beta inh-1 | Pol beta primer extension/strand displacement, fluorescence kinetic | Potency, µM, hits mostly inhibitors | 87% of 250 active; calls by dose curve; also: potency is read from the fitted curve at half-maximal effect
Klenow inh – inhibits Klenow fragment polymerase in counter-screen; shares compounds with Pol beta inh-1; Klenow exo- polymerase counter-screen, fluorescent DNA substrate; activity change, negative = inhibition, % at 57.1 µM; 250 tested, under 10 active; AID 540300
HIV RT counter – inhibits HIV-1 reverse transcriptase in counter-screen; shares compounds with Pol beta inh-1; HIV-1 RT polymerase activity, counter-screen; activity % (negative = inhibition, positive = activation), % at 57.1 µM; 250 tested, under 10 active; AID 540301
POLB valid – DNA polymerase beta inhibition, radiolabeled validation. shares compounds with Pol beta inh-1. radiolabeled primer extension gel assay, phosphorimager. inhibition, % at 10 µM. 91% of 110 active. AID 540325;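 active = inhibition at 10 µM of 30% or more; inconclusive = no clear call, values can overlap the other calls; inactive = inhibition at 10 µM under 30%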
L3MBTL1 inh-2 – blocks human L3MBTL1 methyl-lysine binding; shares compounds with L3MBTL1 inh-1; L3MBTL1 methyl-lysine binding inhibition, biochemical qHTS; Potency, µM, actives largely listed as inhibitors; 91% of 500 active; also: potency is read from the fitted curve at half-maximal effect; nearly all actives have a fitted effect of over 70% in size
L3MBTL1 ctr – counter-screen for L3MBTL1 inhibitors: AlphaScreen signal interference | 500 tested, under 10 active | Potency, µM (top dose mostly 57.1 µM), inactives show top-dose activity change, negative = inhibition, most hits filed as inhibitors | shares compounds with L3MBTL1 inh-1 | AlphaScreen counterscreen, signal inhibition; also: potency is read from the fitted curve at half-maximal effect; 0% is about no effect
PGK validate – blocks T. brucei phosphoglycerate kinase; shares compounds with Pol kappa inh-1; 79% of 500 active; Potency, µM (top dose mostly 57.5 µM), for the others: at the highest dose activity change, negative = inhibition, actives largely listed as inhibitors; AID 686980; TbPGK coupled GAPDH assay, Kinase-Glo luminescence; also: potency is read from the fitted curve at half-maximal effect; % is scaled to controls: 0 for no effect and ±100 for the full control effect; nearly all actives have a fitted effect of over 65% in size
POLI cherry-pick – Confirm cherry-picked inhibitors of human polymerase iota. shares compounds with Pol kappa inh-1. Pol iota primer extension, TAMRA/BHQ fluorescence. Potency, µM, most hits filed as inhibitors. 77% of 1,500 active. AID 720496; also: potency is read from the fitted curve at half-maximal effect
Pol kappa inh-2 – Pol kappa (human) inhibition, cherry-pick confirmation; shares compounds with Pol eta inh-1; purified Pol-kappa, fluorescent strand-displacement substrate; Potency, µM, most hits filed as inhibitors; 76% of 920 active; AID 720501; also: potency is read from the fitted curve at half-maximal effect
Pol eta inh-2 – confirmation of human DNA polymerase eta inhibitors. Potency, µM, actives largely listed as inhibitors. 64% of 2,600 active. Pol eta primer extension, TAMRA/BHQ fluorescence, 10 min. shares compounds with Pol eta inh-1; also: potency is read from the fitted curve at half-maximal effect
The depositor's hits bear a star; ? = inconclusive; . = no result given; [ ] = dose if it differs, or a comment. Unless noted, calls follow the shape of the dose curve; as a rule, active = well fitted curve in the direction sought with a large enough effect; inconclusive = small, poorly fitted or top-dose-only effect, or another doubt; inactive = no such curve, though single readings can be large; an effect the other way counts as inactive or inconclusive.

SMILES	Pol iota inh	L3MBTL1 inh-1	WRN inhibitor	Pol beta inh-1	Pol eta inh-1	Pol kappa inh-1	Pol beta inh-2	Klenow inh	HIV RT counter	POLB valid	POLI cherry-pick	Pol eta inh-2	others
CCc1[nH]nc(C(=O)N/N=C/c2ccncc2)c1C	11%	.	-5%	26%	12%	0%	.	.	.	.	.	.
CN(CC(=O)NC(=O)NCc1ccco1)Cc1nc2ccccc2c(=O)[nH]1	25µM*	?	?	20µM*	?	?	35*	-26	37	83*	60*	?
CCOc1cc(/C=C2/NC(=S)NC2=O)ccc1OCc1ccc([N+](=O)[O-])cc1	?	-2%	-28%[57.1 µM]	?	?	-4%	.	.	.	.	?	.
O=C(COC(=O)c1cccc(S(=O)(=O)N2CCN(c3ccccc3)CC2)c1)NCc1ccco1	?	?	?	20µM*	8.9µM*	79µM*	13*	-33	10	.	75*	43*
O=C1CCc2cc(S(=O)(=O)NCCC(=O)NC3CCN(Cc4ccccc4)CC3)ccc2N1	11%	3%	-9%	10%	5%	-4%	.	.	.	.	.	.
Cn1c(=O)c2c(SCC(=O)Nc3ccccc3C(F)(F)F)nc(C3CCCC3)nc2n(C)c1=O	26%	.	.	10%	-20%	-6%[60.1 µM]	.	.	.	.	.	.
Cc1ccc(C2C=C(c3ccccc3)Nc3nc(NS(=O)(=O)c4ccc(C)cc4)nn32)cc1 (stereo not given)	6%	.	.	2%	?	-7%[60.1 µM]	.	.	.	.	.	.	Pol kappa inh-2=?
Cc1ccc(C)c(OCC(=O)Nc2nonc2NC(=O)COc2cc(C)ccc2C)c1	?	.	-9%	-25%	-11%	-7%	.	.	.	.	.	.
Cc1cc2oc(C(=O)Nc3ccc(S(=O)(=O)Nc4nccs4)cc3)cc(=O)c2cc1Cl	?	?	-12%[11.6 µM]	13µM*	20µM*	-75%	14*	-29	18	.	.	76*
CN(C)S(=O)(=O)c1ccc(Cl)c(NC(=O)COC(=O)/C=C/c2ccco2)c1	?	-20%	-15%	?	?	-30%	.	.	.	.	.	?
Cc1cc(/C=C2\C(=N)N3N=C(c4ccco4)SC3=NC2=O)c(C)n1Cc1ccccc1	20µM*	?	?	10µM*	22µM*	50µM*	14*	-11	-13	.	.	43*	Pol kappa inh-2=17*
C=C(C)C(=O)Nc1cccc(C2=NOC3(C2)C[C@H](C(N)=O)N(C(=O)c2ccccc2)C3)c1 (stereo not given in full)	50µM*	.	-6%[11.6 µM]	18µM*	13µM*	?	28*	-32	-1	86*	.	27*	PGK validate=?
Cc1nnc(NC(=O)COc2ccc3c(C)cc(=O)oc3c2)s1	?	.	?	20µM*	10µM*	-23%	22*	3	-4	96*	60*	76*
Cc1cc(C(F)F)n2nc(C(=O)Nc3sc4c(c3C(N)=O)CCC4)nc2n1	20µM*	-1%	-36%[57.1 µM]	16µM*	20µM*	?	32*	-13	-14	18	?	?
CSc1ccccc1NC(=O)c1noc2c1CCC2	20µM*	14µM*	?	10µM*	28µM*	?	32*	-10	3	93*	67*	60*
CCOc1ccc(-n2c(SCC(=O)N3CCc4ccccc43)nnc2-c2c[nH]c3ccccc23)cc1	?	4%	-24%[11.6 µM]	1µM*	5.6µM*	0%	1.4*	-10	26	.	30*	76*
COc1cc(/C=N/n2nnnc2N)ccc1O	16%	0%	1%	-1%	-2%	-10%	.	.	.	.	.	.
Cc1ccc2c(c1)/C(=C/c1ccccc1)C(=O)N2	-6%	.	5%	11%	-10%	-6%	.	.	.	.	.	.
COc1ccc(NC(=O)Cn2ncc(Cl)c(Cl)c2=O)cc1S(=O)(=O)N1CCOCC1	20µM*	14µM*	?	10µM*	7.1µM*	45µM*	32*	-6	?	98*	67*	76*	L3MBTL1 inh-2=12*;L3MBTL1 ctr=23%
CC(=O)N1c2ccc(S(=O)(=O)NCC3CCC(C(=O)NCc4ccc(C)o4)CC3)cc2CC1C (stereo not given)	29%	.	-1%	?	-22%	-2%	.	.	.	.	.	.
C=CCCC(=O)N1C[C@H]2CCN(C)[C@H]2C[C@H]1c1ccc(Br)cc1	.	.	6%	.	.	.	.	.	.	.	.	.
